Test results taken from PubChem BioAssay AID1159580 (chemical genetic matrix, 2015).
Screen size: about 5,500 compounds; about 2,000 (36%) were called active. Inconclusive results (about 18%) are left out. No stated cut-off is given here; in the data, active means normalized growth mostly below about 0.91 (no sharp cut-off); inconclusive means no clear call, values can overlap the other calls; inactive means mostly above about 0.92. Some of the results follow.

Assay: chemical genetic growth profiling, strain panel (AID 1159580);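 further: tested at 20 µM; growth read once vehicle control cultures reached saturation at 30 °C; 1 = growth at the plate median or of vehicle wells; lower values mean less growth of the strain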
Settings: S. cerevisiae deletion strains, growth OD
[1] = locus YHR030C, strain SLT2, hits give low values
[2] = locus YJL095W, strain BCK1, hits give low values

Measured: normalized growth

C[C@]12C=CC(=O)C=C1CCC1C2[C@@H](O)C[C@@]2(C)C1CC[C@]2(O)C(=O)COC(=O)CCC(=O)O (stereo not given in full)
inactive: [1] 0.969 | locus YHR079C, strain IRE1, hits give low values 0.968 | [2] 1 | locus YJR066W, strain TOR1, hits give low values 0.931 | locus YLR113W, strain HOG1, hits give low values 1 | locus YNL183C, strain NPR1, hits give low values 0.931 | locus YOR231W, strain MKK1, hits give low values 0.979 | locus YPL256C, strain CLN2, hits give low values 0.963

CC(CC(O)C1OC1(C)C)[C@@H]1CCC2(C)C3=CCC4C(C)(C)C(=O)CCC4(C)C3CC[C@@]12C (stereo not given in full)
inactive: locus YAL021C, strain ccr4, hits give low values 0.986 | locus YAL026C, strain drs2, hits give low values 0.997 | locus YAL030W, strain snc1, hits give low values 1 | locus YBL061C, strain skt5, hits give low values 1.02 | locus YBR009C, strain hhf1, hits give low values 0.979 | locus YBR021W, strain FUR4, hits give low values 0.993 | locus YBR023C, strain chs3, hits give low values 1.01 | locus YBR171W, strain sec66, hits give low values 0.999 | locus YBR229C, strain ROT2, hits give low values 1.03 | locus YBR231C, strain swc5, hits give low values 1.04 | locus YBR279W, strain paf1, hits give low values 0.999 | locus YCL011C, strain gbp2, hits give low values 1.01 | locus YCL016C, strain dcc1, hits give low values 0.994 | locus YCL029C, strain bik1, hits give low values 1.03 | locus YCL061C, strain MRC1, hits give low values 0.994 | locus YCL069W, strain vba3, hits give low values 0.995 | locus YCR088W, strain abp1, hits give low values 1.01 | locus YDL005C, strain med2, hits give low values 1.01 | locus YDL035C, strain GPR1, hits give low values 0.952 | locus YDL040C, strain nat1, hits give low values 1 | locus YDL074C, strain BRE1, hits give low values 1.02 | locus YDL101C, strain DUN1, hits give low values 1.04 | locus YDL134C, strain PPH21, hits give low values 1.03 | locus YDL185W, strain tfp1, hits give low values 1.03 | locus YDL192W, strain arf1, hits give low values 1.03 | locus YDR001C, strain nth1, hits give low values 0.984 | locus YDR069C, strain doa4, hits give low values 1 | locus YDR101C, strain arx1, hits give low values 1.02 | locus YDR159W, strain sac3, hits give low values 1.01 | locus YDR162C, strain NBP2, hits give low values 1.04 | locus YDR195W, strain ref2 0.971 | locus YDR297W, strain sur2, hits give low values 1 | locus YDR318W, strain mcm21, hits give low values 1.04 | locus YDR334W, strain swr1, hits give low values 0.997 | locus YDR335W, strain msn5, hits give low values 0.993 | locus YDR388W, hits give low values 1.03 | locus YDR392W, strain spt3, hits give low values 1.02 | locus YDR502C, strain sam2, hits give low values 1.03 | locus YEL003W, strain gim4, hits give low values 1.01 | locus YEL037C, strain rad23, hits give low values 1 | locus YEL061C, strain CIN8 (second series), hits give low values 1 | locus YER015W, strain faa2, hits give low values 1 | locus YER016W, strain bim1, hits give low values 1 | locus YER110C, hits give low values 1.03 | locus YER111C, strain swi4, hits give low values 1.02 | locus YER155C, strain BEM2 (second series), hits give low values 1.04 | locus YER155C, strain BEM2, hits give low values 1.04 | locus YER167W, strain BCK2, hits give low values 1.05 | locus YFR010W, strain ubp6, hits give low values 0.997 | locus YGL078C, strain dbp3, hits give low values 1.01 | locus YGL086W, strain mad1, hits give low values 1.05 | locus YGL167C, strain pmr1, hits give low values 0.999 | locus YGL173C, strain kem1, hits give low values 1 | locus YGL227W, strain vid30, hits give low values 0.998 | locus YGL240W, strain doc1, hits give low values 1.02 | locus YGL248W, strain PDE1, hits give low values 1.03 | locus YGL253W, strain hxk2, hits give low values 0.994 | locus YGR135W, strain pre9, hits give low values 1.04 | locus YGR229C, strain SMI1, hits give low values 1.08 | locus YGR252W, strain gcn5, hits give low values 1.17 | locus YHR013C, strain ard1, hits give low values 1.03 | locus YHR027C, strain rpn1, hits give low values 1 | [1] 1.03 | locus YHR079C, strain IRE1 (second series), hits give low values 1.03 | locus YHR094C, strain hxt1, hits give low values 1.04 | locus YHR129C, strain ARP1, hits give low values 1.04 | locus YHR142W, strain chs7, hits give low values 1 | locus YHR200W, strain rpn10, hits give low values 1.03 | locus YIL066C, strain RNR3, hits give low values 1.01 | locus YIL073C, strain SPO22, hits give low values 1.1 | locus YIL125W, strain kgd1, hits give low values 1.03 | locus YIR030C, strain dcg1, hits give low values 1.03 | locus YJL092W, strain hpr5, hits give low values 1 | locus YJL095W, strain BCK1 (second series), hits give low values 1 | [2] 1.05 | locus YJL115W, strain asf1, hits give low values 0.992 | locus YJL129C, strain trk1, hits give low values 0.993 | locus YJL134W, strain LCB3, hits give low values 1.04 | locus YJL154C, strain vps35, hits give low values 1 | locus YJL164C, strain tpk1, hits give low values 0.966 | locus YJL166W, strain qcr8, hits give low values 0.988 | locus YJL168C, strain set2, hits give low values 1.04 | locus YJL187C, strain SWE1 (second series), hits give low values 1.03 | locus YJL187C, strain SWE1, hits give low values 0.995 | locus YKL068W, hits give low values 1.01 | locus YKL160W, strain elf1, hits give low values 0.993 | locus YKR001C, strain vps1, hits give low values 1.07 | locus YKR026C, strain gcn3, hits give low values 1.01 | locus YKR091W, strain srl3, hits give low values 0.996 | locus YLL001W, strain dnm1, hits give low values 0.949 | locus YLL026W, hits give low values 0.998 | locus YLL041C, strain sdh2, hits give low values 0.998 | locus YLR027C, strain aat2, hits give low values 0.993 | locus YLR039C, strain RIC1, hits give low values 1.09 | locus YLR058C, strain SHM2, hits give low values 1.04 | locus YLR102C, strain apc9, hits give low values 1.04 | locus YLR221C, strain rsa3, hits give low values 1.03 | locus YLR258W, strain gsy2, hits give low values 1.01 | locus YLR262C, strain YPT6, hits give low values 1.02 | locus YLR268W, strain sec22, hits give low values 1.04 | locus YLR320W, strain mms22, hits give low values 1.03 | locus YLR330W, strain CHS5, hits give low values 1.04 | locus YLR342W, strain FKS1, hits give low values 1.02 | locus YLR357W, strain rsc2, hits give low values 1.02 | locus YLR370C, strain arc18, hits give low values 1.01 | locus YLR371W, strain rom2, hits give low values 1.04 | locus YLR384C, strain iki3, hits give low values 1 | locus YLR418C, strain cdc73, hits give low values 1.09 | locus YML016C, strain PPZ1, hits give low values 1.05 | locus YML032C, strain rad52, hits give low values 1.04 | locus YML120C, strain ndi1, hits give low values 0.995 | locus YML124C, strain tub3, hits give low values 1.03 | locus YMR058W, strain fet3, hits give low values 1.01 | locus YMR078C, strain ctf18, hits give low values 1.05 | locus YMR125W, strain sto1, hits give low values 1 | locus YMR129W, hits give low values 1 | locus YMR205C, strain PFK2, hits give low values 0.943 | locus YMR223W, strain ubp8, hits give low values 1.03 | locus YMR231W, strain pep5, hits give low values 0.98 | locus YMR307W, strain GAS1, hits give low values 1.07 | locus YNL067W, strain RPL9B, hits give low values 1.03 | locus YNL071W, strain lat1, hits give low values 0.996 | locus YNL153C, strain GIM3, hits give low values 1.01 | locus YNL209W, strain ssb2, hits give low values 1 | locus YNL233W, strain BNI4, hits give low values 1.03 | locus YNL248C, strain rpa49, hits give low values 0.959 | locus YNL250W, strain rad50, hits give low values 1.04 | locus YNL271C, strain bni1, hits give low values 1.03 | locus YNL298W, strain CLA4, hits give low values 1.02 | locus YNL307C, strain MCK1, hits give low values 1.03 | locus YNL322C, strain KRE1 (second series), hits give low values 0.989 | locus YNR049C, strain mso1, hits give low values 0.995 | locus YNR052C, strain pop2, hits give low values 1.04 | locus YOL006C, strain TOP1, hits give low values 1.09 | locus YOL012C, strain htz1 1.47 | locus YOL147C, strain pex11, hits give low values 1.05 | locus YOR001W, strain rrp6, hits give low values 0.983 | locus YOR061W, strain CKA2, hits give low values 1.03 | locus YOR069W, strain VPS5, hits give low values 1.03 | locus YOR070C, strain gyp1, hits give low values 1.02 | locus YOR080W, strain dia2, hits give low values 1.01 | locus YOR083W, strain WHI5, hits give low values 0.994 | locus YOR106W, strain vam3, hits give low values 0.982 | locus YOR136W, strain idh2, hits give low values 1.03 | locus YOR144C, strain elg1, hits give low values 1.04 | locus YOR184W, strain ser1, hits give low values 0.955 | locus YOR265W, strain rbl2, hits give low values 0.999 | locus YOR270C, strain vph1, hits give low values 0.877 | locus YOR290C, strain snf2, hits give low values 0.946 | locus YOR316C, strain cot1, hits give low values 1.02 | locus YPL051W, strain arl3, hits give low values 1.03 | locus YPL078C, strain atp4, hits give low values 0.966 | locus YPL106C, strain sse1, hits give low values 1.1 | locus YPL240C, strain hsp82, hits give low values 1.01 | locus YPL241C, strain CIN2, hits give low values 1.05 | locus YPR119W, strain clb2, hits give low values 1.04 | locus YPR141C, strain kar3, hits give low values 1.05 | locus YPR163C, strain tif3, hits give low values 1.04 | locus YPR167C, strain met16, hits give low values 1.03 | strain wtn01, hits give low values 1.02
active: locus YDR137W, strain rgp1, hits give low values 0.831 | locus YLR262C, strain YPT6 (second series), hits give low values 0.768
